Compounds with a hit are over-represented: about 2.2% of the library has one in this group of screens.
aSyn UTR inh – MLPCN primary screen, SNCA 5' untranslated region; alpha-synuclein 5'UTR reporter, inhibitor activity; inhibition, % (tested at 7.5 µM); hit rate 0.82% among 300,000; AID 1813; in the data active = inhibition above about 60%;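 also: H4 neuroglioblastoma cells stably carrying SNCA 5'UTR luciferase fusion; 0% = DMSO wells and 100% = positive control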
KLF5 inhibitor – kruppel-like factor 5 inhibition. DLD-1 KLF5 promoter-luciferase reporter, luminescence. inhibition, % at 5 µM. hit rate 0.23% among 290,000. AID 1700;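 active = inhibition above a per-plate limit of that plate's mean compound inhibition plus 3 SD, cut at about 60% in these data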;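 also: 0% = DMSO wells and 100% = LY294002 at 200 µM; higher means less KLF5 promoter-driven luciferase light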
IEC-6 tox-1 – counter-screen for KLF5 inhibitors: cytotoxicity in IEC-6 cells; inhibition, % at 5 µM; hit rate 0.78% among 290,000; IEC-6 cytotoxicity, luminescence viability; AID 1825;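 also: 0% = plate median of test compound wells and 100% = cytotoxic reference compound wells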
Ba/F3 V617F tox – loss of viability in JAK2V617F-driven Ba/F3 cells. Ba/F3 EpoR-JAK2V617F viability, ATP luminescence. inhibition, % at 5.6 µM. hit rate 1.1% among 220,000. AID 1446;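 active = inhibition above the campaign mean plus 3 SD over all tested compounds, cut at about 24% in these data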;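 also: cytokine-independent growth of Ba/F3 cells driven by EpoR plus mutant JAK2; 0% = DMSO-treated cells and 100% = JAK inhibitor I control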
APP 5UTR inh – APP translation inhibition | inhibition, % at 2 µM | AID 1285 | SH-SY5Y APP 5'UTR-luciferase reporter, luminescence | hit rate 0.82% among 190,000;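 active = inhibition above a set limit, derived from the sample mean plus 3 SD, cut at about 45% in these data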
BaF3 parental – counter-screen for JAK2V617F inhibitors: parental Ba/F3 viability inhibitors | inhibition, % at 5.6 µM | CellTiter-Glo ATP luminescence | hit rate 1.1% among 220,000;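 active = inhibition above a per-campaign cutoff, the mean inhibition of all tested compounds plus 3 SD, cut at about 27% in these data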;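 also: 0% = DMSO wells and 100% = JAK Inhibitor I control wells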
BaF3 tox 2 – counter-screen for JAK2V617F inhibitors: parental Ba/F3 viability inhibitors | shares compounds with Ba/F3 V617F tox | CellTiter-Glo luminescence; cells kept alive by added IL-3 | inhibition, % at 5.6 µM | hit rate 31% among 580;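 active = cell growth inhibition above the hit limit set in the earlier mutant JAK2 cell screen, cut at about 27% in these data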;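 also: plate controls were DMSO-treated cells for no effect and JAK Inhibitor I control wells for full effect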
JAK2V617F confrm – Ba/F3 EpoR-JAK2V617F viability loss, confirmation. CellTiter-Glo luminescence. shares compounds with Ba/F3 V617F tox. hit rate 66% among 580. inhibition, % at 5.6 µM;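 active = mean inhibition above the hit cutoff derived in the earlier primary screen, cut at about 25% in these data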;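 also: 0% = DMSO-treated cells and 100% = JAK inhibitor I control wells; higher means lower luminescence from reduced cell ATP and viability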
KLF5 confirm – KLF5 inhibition, confirmation assay; shares compounds with KLF5 inhibitor; DLD-1 KLF5 promoter firefly luciferase reporter, luminescence; inhibition, % at 4 µM; hit rate 79% among 610; AID 1834;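 active = inhibition above a set limit taken from the earlier primary screen, cut at about 63% in these data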;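 also: 0% = DMSO wells and 100% = LY294002 at 200 µM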
IEC-6 tox-2 – kills rat IEC-6 cells in KLF5 counter-screen. shares compounds with KLF5 inhibitor. IEC-6 rat intestinal cells, viability luminescence. hit rate 56% among 610. inhibition, % at 4 µM; in the data active = inhibition above about 23%;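 also: cells exposed to compounds for 48 hours before viability read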
IEC-6 tox confirm – confirmation of cytotoxic compounds in rat IEC-6 intestinal epithelial cells; shares compounds with IEC-6 tox-1; IEC-6 rat intestinal epithelial viability, luminescence; inhibition, % at 5 µM; hit rate 63% among 1,900; AID 1907;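 also: 0% = vehicle and 100% = reference cytotoxic drug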
An asterisk follows results filed as active; . = no result given. Rule as the data show it, unless noted: active = inhibition above about 22%; inactive = the rest.

SMILES | aSyn UTR inh | KLF5 inhibitor | IEC-6 tox-1 | Ba/F3 V617F tox | APP 5UTR inh | BaF3 parental | KLF5 confirm | IEC-6 tox-2 | others
CN(CCCC(=O)O)c1ccc(N=Nc2ccc([N+](=O)[O-])cc2)cc1 | -65 | . | . | . | . | . | . | .
O=C(N/N=C/c1ccccc1Cl)c1[nH]c2ccc(Br)cc2c1-c1ccccc1 | 71* | 13 | 56* | 47* | 96* | 21 | . | . | BaF3 tox 2=88*;JAK2V617F confrm=100*;IEC-6 tox confirm=70*
CCCC(=O)NC(c1ccc(C)cc1)c1ccc2cccnc2c1O (configuration not stated) | 58 | 99* | 55* | . | . | . | 87* | 75* | IEC-6 tox confirm=83*
CCOc1ccc2c(c1)C(C)=CC(C)(C)N2S(=O)(=O)c1ccc(C)cc1 | 103* | 68* | 90* | 79* | 95* | 77* | 91* | 55* | IEC-6 tox confirm=59*
N#CC1=C2SCC(O)(c3ccccc3)N2C(=O)CC1c1cccs1 (configuration not stated) | . | 72* | 82* | 74* | 91* | 75* | 74* | 62* | IEC-6 tox confirm=56*
O=C(CN(Cc1cccs1)C(=O)CNS(=O)(=O)c1ccccc1)NC1CCCC1 | -13 | -19 | 0 | 1 | 4 | 3 | . | .
CCOc1ccc(NC(=O)c2cc(OC)nc3ccccc23)cc1 | 83* | 66* | 88* | . | . | . | 82* | 63* | IEC-6 tox confirm=53*
CC(C)n1c(O)c(N=NC(=O)C2COc3ccccc3O2)c2ccccc21 (configuration not stated) | -37 | 9 | 2 | 2 | 8 | 10 | . | .
O=C(Nc1cccc(O)c1)c1cc(-c2ccc3c(c2)OCO3)on1 | 69* | 83* | 0 | . | . | . | 72* | -7
CC(OC(=O)c1ccccc1C(=O)N(C)c1ccccc1)C(=O)Nc1ccccc1[N+](=O)[O-] (configuration not stated) | 7 | . | . | . | . | . | . | .
CCCNC(=O)c1nnsc1S(=O)(=O)c1ccc(Cl)cc1 | . | -6 | 26* | 94* | 95* | 23 | . | . | BaF3 tox 2=96*;JAK2V617F confrm=98*;IEC-6 tox confirm=22*
CC(C)(C)c1ccc(-c2cn(-c3ccc(Br)cc3)c3[n+]2CCCS3)cc1 | -8 | 35 | 50* | 100* | 6 | 84* | . | . | IEC-6 tox confirm=51*
CN(C)c1ccc(/C=C2\CCCc3c2nc2ccccc2c3C(=O)O)cc1 | -121 | -102 | 3 | . | . | . | . | .
Cc1cc(OCC(=O)NNC(=O)c2cccnc2)cc(C)c1Cl | . | -29 | -1 | . | . | . | . | .
COc1ccc(S(=O)(=O)N2CCc3ccccc32)cc1C(=O)Nc1ccc(C(N)=O)cc1 | -9 | . | . | . | . | . | . | .
Nc1ccccc1NC1=CC(=O)CC(c2ccccc2)C1 (configuration not stated) | -4 | 14 | 31* | 23* | -22 | 22 | . | . | BaF3 tox 2=-2;JAK2V617F confrm=-4;IEC-6 tox confirm=2
C/C(=N/NC(=O)CNC(=O)c1cccnc1)c1ccc(Cl)c(Cl)c1 | 4 | -23 | -1 | . | . | . | . | .
O=C1C(Nc2ccc(O)cc2)=C/C(=N/S(=O)(=O)c2cccs2)c2ccccc21 | 114* | 67* | 102* | 87* | 54* | 101* | 114* | 102* | IEC-6 tox confirm=103*
CC(C)CC(=O)N1CCN(Cc2ccc(Cl)cc2)CC1 | 11 | -27 | 5 | . | . | . | . | .
Cc1cccc(C)c1NC(=O)NCc1ccco1 | -5 | -10 | -2 | 0 | . | 1 | . | .
COc1ccc(-c2nn(-c3ccccc3)cc2C(=O)O)cc1N | 3 | -12 | 8 | . | . | . | . | .
CS(=O)(=O)c1nc(-c2ccco2)cc(C(F)(F)F)n1 | -76 | -8 | 25* | 42* | 0 | 21 | . | . | BaF3 tox 2=8;JAK2V617F confrm=70*;IEC-6 tox confirm=36*
CCOC(=O)c1[nH]c(C)c(C(=O)OC)c1C | -9 | -52 | -8 | -2 | . | -1 | . | .
Cc1c(Nc2cc(Cl)c3nonc3c2[N+](=O)[O-])c(=O)n(-c2ccccc2)n1C | . | 3 | 96* | 95* | 95* | 103* | . | . | IEC-6 tox confirm=9
CC(C)NC(=S)NNc1ncnc2sc3c(c12)CC(C)(C)OC3 | 31 | . | . | . | . | . | . | .
SMILES | aSyn UTR inh | KLF5 inhibitor | IEC-6 tox-1 | Ba/F3 V617F tox | APP 5UTR inh | BaF3 parental | KLF5 confirm | IEC-6 tox-2 | others
COc1cc(CN(C)Cc2ccccc2)cc(OC)c1O | -4 | -22 | 2 | 2 | -21 | 7 | . | .
O=C1C=C(Nc2ccc(O)cc2)C(=O)c2ccccc21 | 67* | -128 | 25* | 49* | . | 3 | . | . | BaF3 tox 2=23;JAK2V617F confrm=76*;IEC-6 tox confirm=7
CCCn1nc(C(=O)Oc2ccc3c(C)cc(=O)oc3c2)c2ccccc2c1=O | 13 | 10 | -1 | 4 | -12 | 10 | . | .
COCCCNc1nnc(Cc2ccc(Cl)cc2)c(=O)[nH]1 | 66* | 62* | 82* | . | . | . | 80* | 38* | IEC-6 tox confirm=60*
COc1ccc(NC(=O)Cn2nnc(-c3ccccc3NC(=O)c3cccs3)n2)cc1 | -169 | 2 | 4 | -3 | 0 | -3 | . | .
Cc1ccc(-c2nc3ccc(Cl)cc3n2OC(C)C(=O)O)cc1 (configuration not stated) | -127 | 66* | 4 | 9 | -116 | 13 | -17 | 9
Nc1nnnn1/N=C/C(Br)=C/c1ccccc1 | -251 | 10 | 101* | 74* | 91* | -2 | . | . | BaF3 tox 2=105*;JAK2V617F confrm=100*;IEC-6 tox confirm=54*
O=C1C(Nc2ccccc2)=C(N2CCCCC2)C(=O)c2ccccc21 | 15 | 64* | -3 | 98* | -10 | 102* | 73* | -12
COc1ccc(O)c(/C=N/Nc2nc3ccccc3[nH]2)c1 | -81 | -95 | 11 | 3 | -35 | 7 | . | .
Cc1cc(NC(=O)CCC(=O)N(Cc2ccco2)C2(C(=O)NC3CCCC3)CCCCC2)no1 | 5 | -8 | -2 | . | . | . | . | .
COC(=O)c1nc(-c2ccccc2)oc1N1CCOCC1 | 22 | -1 | 6 | 5 | -7 | 1 | . | .
CC(=O)c1cccc(Nc2c3c(nc4ccccc24)CCC3)c1 | 75* | 65* | 75* | . | . | . | 102* | 51* | IEC-6 tox confirm=51*
O=C(CCl)NCc1cc(-c2ccc(Cl)cc2)no1 | -65 | 3 | 24* | 24* | -3 | 11 | . | . | BaF3 tox 2=12;JAK2V617F confrm=75*;IEC-6 tox confirm=31*
Nc1nc(CCl)nc(N(c2ccccc2)c2ccccc2)n1 | 8 | -9 | 90* | 97* | . | 1 | . | . | BaF3 tox 2=4;JAK2V617F confrm=99*;IEC-6 tox confirm=11
Cc1ccc(C(=O)N2N=C(c3cccc(NS(C)(=O)=O)c3)CC2c2cccs2)cc1 (configuration not stated) | 8 | -12 | 15 | . | . | . | . | .
Cc1ccc(OCC(=O)NNC(=O)c2ccccc2OCc2c(C)noc2C)cc1 | 7 | . | . | . | . | . | . | .
